Data: the supplement of paper PMC10681739

Each sequence was assayed against T1, ETS1 (UniProt P14921) (assay: TF binding intensity (PBM fluorescence), negative control probe (arbitrary fluorescence units); higher = stronger binding).
T1 sequence: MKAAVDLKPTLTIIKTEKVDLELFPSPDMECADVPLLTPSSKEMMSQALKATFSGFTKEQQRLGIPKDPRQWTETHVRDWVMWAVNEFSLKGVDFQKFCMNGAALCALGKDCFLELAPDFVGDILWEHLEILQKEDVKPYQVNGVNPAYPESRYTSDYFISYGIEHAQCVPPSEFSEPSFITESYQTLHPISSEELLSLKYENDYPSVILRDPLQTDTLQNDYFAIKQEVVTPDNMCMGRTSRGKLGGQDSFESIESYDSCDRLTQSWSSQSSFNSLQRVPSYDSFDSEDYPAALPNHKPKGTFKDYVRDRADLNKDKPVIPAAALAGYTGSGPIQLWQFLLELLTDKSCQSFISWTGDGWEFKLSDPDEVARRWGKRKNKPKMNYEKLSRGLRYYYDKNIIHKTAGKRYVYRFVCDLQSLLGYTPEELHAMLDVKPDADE
Experimental: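 gcPBM negative-control 36-bp genomic probes lacking TF binding sites. Each was incubated with recombinant human ETS1 or RUNX1 alone and detected by antibody fluorescence. Values are medians over replicate spots (4 spots for the ETS1-RUNX1 arrays, 3 for the ETS1-ETS1 array). The probes sit in constant array flanks that are not printed.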

Sequence | TF binding intensity
ATGGATAAGAATGTCTGTGGGTAGCTGTCTCCTCTT (protein concentration 1 nM) | 444
CGGACTGGGAGTTTGACCGCGTTGACGACGGCTCGC (protein concentration 1 nM) | 446
GCCCTGAGACTTGCCTTGCAATGCCATGTTTGTGTA (protein concentration 10 nM) | 125
GGGCCGCGCCGAGGGGACCACGGGACGCCCTCCTTC (protein concentration 10 nM) | 102
GATATGAGATCAGAATGAGGCTGCATGAGAACAAGT (protein concentration 10 nM) | 112
CCTGTTTGAAAGAGAAAGAGGGCAGAGTGTGACATG (protein concentration 10 nM) | 160
GTGAATTCAAAACAACCCACAGTTTTAATTCTCTGT (protein concentration 1 nM) | 452
GATGCTCTGATACGCGCTGAAAAGAAGTCAGGCTTC (protein concentration 10 nM) | 134
ACTTTCTATGAGGCTGCCACTCCTGGTACCACACAT (protein concentration 10 nM) | 133
TTTTTTTTTTTGGTCTGTGGTTTTGGAGTTTTTGTT (protein concentration 1 nM) | 716
CCCTGAGGTCTATCTTGCTGCAAATTGAATGCCTGC (protein concentration 10 nM) | 120
GTTGGGCCCCCTGGGCCTTGTTCTCGGGATCCAGGG (protein concentration 10 nM) | 111
AACTTGAAGTCACCACATGAAAGGTTCCAATGCAGC (protein concentration 10 nM) | 121
GCCCTCTGCGGGGCAACAGCACGAGGCATTACCCCT (protein concentration 10 nM) | 107
TTAACCTCTAGAAAAAGTAAATATTCAGCAATAGGA (protein concentration 10 nM) | 103
CTCTGCCCAGTTGGTTGTGGCTCTTCATTACTGTGG (protein concentration 1 nM) | 512
GGCCCTGGGCCTGACCCATGAAATCATTTTTCCCTT (protein concentration 10 nM) | 94.3

Sequence | TF binding intensity
TCAGCCTGAGAGCTATGTGGGTGAATAAAAATAAAA (protein concentration 1 nM) | 499
GAAATCACGGGACCCCGAGCGGTTGGAGATCTGCCA (protein concentration 10 nM) | 91.7
ACCCTGAGCCCTCTCCCGCTCCCTGGGTCTCAGCCT (protein concentration 10 nM) | 98.1
TGGAATCTCATCCAAGCTGGATTTTGCGATCTTTGA (protein concentration 10 nM) | 104
CTCGCGGCGCACTCCCAGAGGCTGGGGGGCCGGGGC (protein concentration 10 nM) | 183
GCTGGGAGACAGAGCCAGACACTGTCTCAAAAAAAA (protein concentration 10 nM) | 110
TGACCGGCGCCGACCCGGGGCGCCGAGAGGCCCACC (protein concentration 10 nM) | 115
CTGGGCCATTAACCTCAGCAGAAAAATGCTTTTTGC (protein concentration 10 nM) | 97.6
ACACATCAAAATGTCTGTGGTTTTTATGAAAAATAG (protein concentration 1 nM) | 510
AAATAAATTCTTGTCTGGGGCCGACATCTGTGTGGA (protein concentration 10 nM) | 119
TCCAGAAGCAGAGGCTGAGAGAGGGATTCTTGTGCC (protein concentration 10 nM) | 112
CCGCACGCGGGCGCGGGCCAGCTGCAGATGGAGAAC (protein concentration 10 nM) | 136
AGCCCGGGTGACTTGAGAGTAATTAATGTGCAAAGA (protein concentration 10 nM) | 106
GTTAGAATGCAACCTTTTGACTTATATCTTTTCCCC (protein concentration 10 nM) | 140
TCCGATGTTACCTGGGCTGGGCCATGGAGAATGGCG (protein concentration 10 nM) | 112
GAGCCCTTCTGGCCTCCCTGTATAAGTCCAGACTGA (protein concentration 10 nM) | 96.9
CCCCTGTGCAACCTTTCATTCCCTAAGCCACTTTTC (protein concentration 10 nM) | 139
